About 50,000 (12%) of roughly 420,000 compounds were called active. Inconclusive results (about 26%) are left out. What follows is part of a selection rich in actives, with near analogues and random picks from the rest. Unmarked numbers belong to inactive results. Calls follow the shape of the dose curve; as a rule, active = well fitted inhibition curve with a large enough effect; inconclusive = small, poorly fitted or top-dose-only effect; inactive = flat fitted curve, though single readings scatter.

The values that follow come from PubChem BioAssay AID686979 (National Center for Advancing Translational Sciences (NCATS), 2013).
% is scaled to controls: 0 for no effect and ±100 for the full control effect; potency is read from the fitted curve at half-maximal effect.

This assay is described as follows: qHTS for Inhibitors of human tyrosyl-DNA phosphodiesterase 1 (TDP1): qHTS in cells in presence of CPT. Also: nearly all actives have a fitted effect of over 55% in size. Particulars: chicken DT40 Tdp1-/-;hTDP1 cells + 20 nM CPT, ATP luminescence, 48 h; series mostly up to 46.2 µM; activity change, negative = growth inhibition: at the top concentration. The method in brief: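 Cell growth measured by CellTiter-Glo luminescence after a minimum 48 h, 37 C compound exposure with 20 nM CPT in Tdp1-knockout DT40 cells stably expressing hTDP1, seeded 400/well; qHTS titration format.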
(In general: qHTS replaces the single test concentration by a dilution series.)
Consider `Cc1cc(-c2n[nH]c(=S)n2-c2ccc(C)c(C)c2)no1`, for which the “activity change, negative = growth inhibition” value is -11.6%.
With `Nc1nonc1-n1nnc(C(=O)N/N=C/C2CCCCC2)c1-c1ccccc1`, the “activity change, negative = growth inhibition” value is -15%.
In the case of `O=C(/C=C/Sc1ncn[nH]1)c1ccc(Cl)cc1`, the Potency was 2.31 µM (active).
For the compound `Cc1[nH]c2ccccc2c1C(=O)C(=O)NCc1nnnn1-c1cccc(F)c1`, the “activity change, negative = growth inhibition” value was -21.2%.
Take `O=C(CCN1C(=O)[C@@H]2Cc3ccccc3CN2C1=O)NCCc1ccccc1`: the “activity change, negative = growth inhibition” value is -0.504%.
Same read-out and setting: the result for `CN(C)c1ccc(NC(=O)CSc2n[nH]c(-c3ccco3)n2)cc1` reads 0.483%; that for `CCOC(=O)N1CCN(C(=O)C2CCN(Cc3ccc(OC)cc3OC)CC2)CC1`, -2.83%.
The same measure, in the same setting: next, `NC(=O)c1nnsc1-c1ccc(-c2snnc2C(N)=O)cc1`: 4.47%.
In the case of `COc1cc(NC(=O)CSc2nc3nc(C)c(Cc4ccc(C)cc4)c(C)n3n2)cc(OC)c1OC`, the Potency is 13 µM (active).
Regarding `CCOCCCn1c(SCC(=O)Nc2ccc(CC)cc2)nc2ccccc2c1=O`, the Potency was 14.6 µM (active).
`CN(Cc1ccc(CNC[C@H]2O[C@@H](n3cnc4c(N)ncnc43)[C@H](O)[C@@H]2O)o1)S(C)(=O)=O`: the “activity change, negative = growth inhibition” value was -7.47%.
`O=C(CCc1nc2sc3c(c2c(=O)[nH]1)CCCC3)NCC(=O)Nc1ccccc1Br`: the “activity change, negative = growth inhibition” value is 13.3%.
The same measure, in the same setting: the result for `COC(=O)c1cc(CNC(=O)CC(C)c2ccccc2)ccc1OC` (stereo not drawn) reads 9.19%.
Same read-out and setting: the result for `Cc1cc(C)cc(NC(=O)C2CCCN(S(=O)(=O)c3ccc4[nH]c(=O)ccc4c3)C2)c1` (stereo not drawn) reads -16.4%; that for `O=c1cc(O)c(-c2cccc(C(F)(F)F)c2)c(Cl)[nH]1`, -0.16%.
On to `CC(=O)Nc1ccc(NC(=O)CN2C(=O)COc3ccc(S(=O)(=O)N4CCCCC4)cc32)cc1`, for which the “activity change, negative = growth inhibition” value was 1.6%.
Still for that read-out and setting: the result for `CCOc1ccc(-c2ccc(SCC(=O)N3CCOCC3)nn2)cc1` reads -7.39%.
Turning to `Cc1cc(C(=O)NC2CCCc3c2cnn3-c2cccc(C)c2C)c(C)o1` (stereo not drawn), the Potency is 13 µM (active).
For `Cc1[nH]n(-c2ccccc2)c(=O)c1/C=N/NC(=O)c1ccoc1C`, the Potency was 1.46 µM (active).
`COc1cccc(NC(=O)CSc2cc(=O)n(C)c3ccc(Cl)cc23)c1`: the Potency was 23.1 µM (active).
On to `CC(=O)c1c(C)[nH]c(C(=O)COc2ccc3c(C)cc(=O)oc3c2)c1C`, for which the Potency is 16.4 µM (active).
`CCc1ccc(Nc2nn3c(=O)c4cc5c(cc4nc3s2)OCO5)cc1`: the “activity change, negative = growth inhibition” value was -1.7%.
On the same count and under the same terms, next, `Cc1ccc(C)c(-n2c(SCC(=O)O)nc3sc4c(c3c2=O)CCCC4)c1`: -11.5%; `CC1=NN(C(N)=S)C(=O)C1N=Nc1cc(Cl)ccc1Cl` (stereo not drawn): -94.3%.
Still for that read-out and setting: the result for `Cc1nccn1-c1ccc(NC(=O)[C@H]2O[C@@H](n3cnc4c(N)ncnc43)[C@H](O)[C@@H]2O)cc1` reads 1.02%.
In the case of `CCC1(c2ccccc2)NC(=O)N(CC(=O)c2ccc3c(c2)OCO3)C1=O` (stereo not drawn), the “activity change, negative = growth inhibition” value is -5.41%.
The same measure, in the same setting: next, `OCC1(CCc2ccccc2)CCN(Cc2ccc3nsnc3c2)CC1`: -0.556%; `Cn1cccc1-c1nc2ccccc2n1C`: 1.93%; `COc1cccc(C(=O)OCC(=O)c2[nH]c(C)c(C(C)=O)c2C)c1`: -19.6%.
For the compound `COC(=O)C1=C(C)NC(=S)NC1c1ccc(OCC(=O)N2CC(C)OC(C)C2)c(OC)c1` (stereo not drawn), the “activity change, negative = growth inhibition” value was -17.4%.
On to `COc1ccc(C)cc1S(=O)(=O)NC1CCCCC1`, for which the “activity change, negative = growth inhibition” value was 0.565%.
`O=C(CCc1ccccc1)NNC(=O)c1ccc(Br)cc1`: the “activity change, negative = growth inhibition” value is 24.8%.
Same read-out and setting: next, `O=C(NC1CCN(C(=S)NCc2ccco2)CC1)c1ccc(F)cc1`: -14.3%.
Same read-out and setting: next, `COc1ccccc1C(=O)NCCn1cc(SCC(=O)NCc2ccco2)c2ccccc21`: -19.3%.
`Cc1nc(N)nc(Cl)c1CCC1OCCO1`: the “activity change, negative = growth inhibition” value is 18.7%.
Take `CCNC(=O)CC1C(=O)N(c2ccc(F)cc2)C(=O)N1Cc1ccc(C)cc1` (stereo not drawn): the “activity change, negative = growth inhibition” value was -0.743%.
Still for that read-out and setting: the result for `Cc1ccc(OC(=O)c2cncc(Br)c2)c(C)c1` reads -11.9%; that for `COc1ccc(-n2ncc3c2CC(C)(C)CC3NC(=O)CCc2c(C)noc2C)cc1` (stereo not drawn), -14.8%.
Take `Cc1c(C)n(Cc2ccc(Cl)cc2)c2ccc(C(=O)NCCc3ccc(S(N)(=O)=O)cc3)cc12`: the Potency is 18.4 µM (active).
For `S=C(NCc1ccco1)NCc1ccccc1Cl`, the “activity change, negative = growth inhibition” value was 14.8%.
For `O=C(O)c1cc(Cl)c(Cl)cc1C(=O)Nc1cccc2ncccc12`, the “activity change, negative = growth inhibition” value was -2.42%.
On to `COc1ccccc1C(=O)OCC(=O)NCCNC(=O)COC(=O)c1ccccc1OC`, for which the “activity change, negative = growth inhibition” value is 4.02%.
Still for that read-out and setting: next, `O=C(CCCCCn1c(=O)[nH]c2ccccc2c1=O)NCCc1c[nH]c2ccccc12`: -24.7%; `CCc1noc(C)c1C(=O)Nc1nc2ccc(OC)cc2s1`: 13.8%.
`CC(C)(C)C(=O)OCc1nc(-c2ccc(O)c(O)c2)cs1`: the Potency is 6.51 µM (active).
With `COc1cc(=O)n2c(c1C(=O)N(C)Cc1nonc1C)CCN(C(=O)c1ccc(C)cc1C)CC2`, the “activity change, negative = growth inhibition” value was 14.1%.
On the same count and under the same terms, next, `Cc1cc(C)cc(NC(=O)c2cccc(NC(=O)C3C4CC5OC(=O)C3C5C4)c2)c1` (stereo not drawn): -4.86%.
With `CCCCC(=O)Nc1nnc(S(=O)(=O)N(C)Cc2ccco2)s1`, the “activity change, negative = growth inhibition” value is -2.86%.
Same read-out and setting: next, `Cc1cccc(NC(=O)c2ccc(S(=O)(=O)N(C)CC3CCCO3)cc2)c1C` (stereo not drawn): -4.33%.
`CCCCc1nc2ccccc2c(NC(=O)CN2CCN(C)CC2)c1CCC`: the “activity change, negative = growth inhibition” value was -15.1%.
Same read-out and setting: next, `O=C(Nc1ccc2c(c1)OCO2)C1CC(c2c(F)cccc2Cl)=NO1` (stereo not drawn): -29.9%.
The same measure, in the same setting: the result for `CCCc1cc(=O)n2[nH]c(NCc3ccc(CC)cc3)nc2n1` reads -1.57%; that for `O=C(CCN1C(=O)[C@H]2CC=CC[C@H]2C1=O)NCc1nc(-c2ccccc2)no1`, -5.36%.
